Measurements taken from the supplement of paper PMC10849652.
About 8,800 targets were measured; listed, in parts, are those with a hit and a random draw of the rest. About 0.5% of all pairs of compound and target were hits.

Key:
Test in all cases: log2 fold change, soluble protein after heating vs DMSO (PISA); higher = thermal stabilisation; K562 lysate, 10 uM; active = over 0.2 and 3.5 SD of the protein, either way, in both replicates (recomputed)
[1] = compound: CS(=O)(=O)N1CCN(Cc2cc3nc(-c4cccc5[nH]ncc45)nc(N4CCOCC4)c3s2)CC1 [pictilisib]
Outline: (§1)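 Dounce homogenisation of K562 pellets in PBS pH 7.4 with 1 mM MgCl2 produced a crude extract, used at 1 mg/mL protein. Exposure to 10 μM compound lasted 30 min, and aliquots were then heated for 3 min across 48°C-58°C, pooled and brought to 0.5% NP-40 at 4°C. The supernatant after 21,000xg for 90 min was quantified by TMTpro 16plex LC-MS/MS with channel sums equalised. Duplicate values are given as log-two fold change in thermal stability relative to solvent controls.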

[2] = compound: C[C@@H](Oc1cc(-c2cnn(C3CCNCC3)c2)cnc1N)c1c(Cl)ccc(F)c1Cl [crizotinib]
Outline: as §1

[3] = compound: C[C@H](C1=CC=C(C=C1)C(=O)NC2=C3C=CNC3=NC=C2)N
Outline: as §1

[4] = compound: C[C@H](Nc1ncnc2nc[nH]c12)c1cc2cccc(Cl)c2c(=O)n1-c1ccccc1 [duvelisib]
Outline: as §1

[5] = compound: Cc1cc(Nc2cc(CN3CCOCC3)c3nc(C)c(Cc4ccc(Cl)cc4F)n3n2)n[nH]1 [gandotinib]
Outline: as §1

[6] = compound: Cc1cc(Nc2cc(N3CCN(C)CC3)nc(Sc3ccc(NC(=O)C4CC4)cc3)n2)n[nH]1 [tozasertib]
Outline: as §1

[7] = compound: Cc1ccc(-n2nc(C(C)(C)C)cc2NC(=O)Nc2ccc(OCCN3CCOCC3)c3ccccc23)cc1 [doramapimod]
Outline: as §1

[8] = compound: Cc1ccc(NC(=O)c2ccc(CN3CC[C@H](N(C)C)C3)c(C(F)(F)F)c2)cc1Nc1nccc(-c2cncnc2)n1 [bafetinib]
Outline: as §1

[9] = compound: Cc1cccc(CC(=O)N2CCc3c2ccc(-c2cn(C)c4ncnc(N)c24)c3F)n1
Outline: as §1

[10] = compound: CS(=O)(=O)CCNCc1ccc(-c2ccc3ncnc(Nc4ccc(OCc5cccc(F)c5)c(Cl)c4)c3c2)o1 [lapatinib]
Outline: as §1

Measured: log2 fold change

HTT (UniProt P42858)
inactive: [1] -0.028 | [2] -0.042 | [3] -0.012 | [4] -0.016 | [5] -0.124 | [6] 0.002 | [7] 0.006 | [8] -0.112 | [9] 0.094

ITM2B (UniProt Q9Y287)
Chain of UniProt Q9Y287 (Q9Y287 whole entry, looked up): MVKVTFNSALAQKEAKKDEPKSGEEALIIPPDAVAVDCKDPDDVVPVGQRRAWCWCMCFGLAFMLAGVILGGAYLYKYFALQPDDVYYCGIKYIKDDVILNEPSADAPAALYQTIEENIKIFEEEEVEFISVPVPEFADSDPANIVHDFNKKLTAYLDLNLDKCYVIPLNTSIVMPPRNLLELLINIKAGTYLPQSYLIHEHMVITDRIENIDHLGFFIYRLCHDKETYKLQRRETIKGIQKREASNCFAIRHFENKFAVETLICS
inactive: [1] -0.087 | [2] 0.005 | [3] -0.061 | [4] 0.033 | [5] -0.037 | [7] 0.007 | [8] -0.032 | [9] 0.138

GTPBP6 (UniProt O43824)
Chain of UniProt O43824 (O43824 whole entry, looked up): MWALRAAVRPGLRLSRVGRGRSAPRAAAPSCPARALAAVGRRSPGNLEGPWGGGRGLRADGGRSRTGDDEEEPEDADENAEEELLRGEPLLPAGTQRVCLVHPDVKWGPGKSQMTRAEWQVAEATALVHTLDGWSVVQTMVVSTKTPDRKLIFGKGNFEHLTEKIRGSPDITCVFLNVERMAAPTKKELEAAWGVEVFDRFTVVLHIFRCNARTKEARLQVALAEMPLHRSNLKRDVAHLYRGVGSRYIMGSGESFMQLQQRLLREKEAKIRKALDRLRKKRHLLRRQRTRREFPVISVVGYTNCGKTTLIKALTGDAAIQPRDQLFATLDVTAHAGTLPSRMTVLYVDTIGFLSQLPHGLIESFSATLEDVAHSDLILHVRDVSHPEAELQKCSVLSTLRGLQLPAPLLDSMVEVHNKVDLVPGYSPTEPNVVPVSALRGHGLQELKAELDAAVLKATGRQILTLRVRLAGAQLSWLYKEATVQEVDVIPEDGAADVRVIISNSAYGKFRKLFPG
inactive: [3] 0.149 | [4] -0.003 | [5] 0.156 | [6] 0.023 | [9] -0.023

HIST2H2AA3 (UniProt Q6FI13)
inactive: [10] 0.001 | [1] -0.016 | [2] 0.049 | [4] -0.044 | [5] -0.143 | [6] 0.022 | [7] -0.088 | [8] 0.159 | [9] -0.171
active: [3] 0.555

KATNBL1 (UniProt Q9H079)
Chain of UniProt Q9H079 (Q9H079 whole entry, looked up): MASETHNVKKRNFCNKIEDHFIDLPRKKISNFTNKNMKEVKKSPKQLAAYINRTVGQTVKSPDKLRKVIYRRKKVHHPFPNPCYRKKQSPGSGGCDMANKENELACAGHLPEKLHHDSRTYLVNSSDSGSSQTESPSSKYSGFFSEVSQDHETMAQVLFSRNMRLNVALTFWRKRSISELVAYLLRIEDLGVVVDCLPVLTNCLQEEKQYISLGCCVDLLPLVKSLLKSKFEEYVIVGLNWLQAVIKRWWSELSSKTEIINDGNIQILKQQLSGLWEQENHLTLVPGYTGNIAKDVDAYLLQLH
inactive: [10] -0.013 | [2] -0.066 | [3] 0.05 | [4] 0.164 | [5] -0.021 | [6] 0.169 | [7] -0.069 | [9] 0.01

GPA33 (UniProt Q99795)
active: [3] -0.584 | [5] 0.567
inactive: [10] -0.064 | [1] 0.059 | [4] 0.154 | [6] -0.015 | [8] -0.051 | [9] 0.554

IGFBP4 (UniProt P22692)
inactive: [10] -0.007 | [1] 0.015 | [2] -0.042 | [3] 0 | [4] -0.029 | [5] 0.019 | [7] 0.014 | [8] -0.149 | [9] 0.095

JAK3 (UniProt P52333)
Chain of UniProt P52333 (P52333 whole entry, looked up): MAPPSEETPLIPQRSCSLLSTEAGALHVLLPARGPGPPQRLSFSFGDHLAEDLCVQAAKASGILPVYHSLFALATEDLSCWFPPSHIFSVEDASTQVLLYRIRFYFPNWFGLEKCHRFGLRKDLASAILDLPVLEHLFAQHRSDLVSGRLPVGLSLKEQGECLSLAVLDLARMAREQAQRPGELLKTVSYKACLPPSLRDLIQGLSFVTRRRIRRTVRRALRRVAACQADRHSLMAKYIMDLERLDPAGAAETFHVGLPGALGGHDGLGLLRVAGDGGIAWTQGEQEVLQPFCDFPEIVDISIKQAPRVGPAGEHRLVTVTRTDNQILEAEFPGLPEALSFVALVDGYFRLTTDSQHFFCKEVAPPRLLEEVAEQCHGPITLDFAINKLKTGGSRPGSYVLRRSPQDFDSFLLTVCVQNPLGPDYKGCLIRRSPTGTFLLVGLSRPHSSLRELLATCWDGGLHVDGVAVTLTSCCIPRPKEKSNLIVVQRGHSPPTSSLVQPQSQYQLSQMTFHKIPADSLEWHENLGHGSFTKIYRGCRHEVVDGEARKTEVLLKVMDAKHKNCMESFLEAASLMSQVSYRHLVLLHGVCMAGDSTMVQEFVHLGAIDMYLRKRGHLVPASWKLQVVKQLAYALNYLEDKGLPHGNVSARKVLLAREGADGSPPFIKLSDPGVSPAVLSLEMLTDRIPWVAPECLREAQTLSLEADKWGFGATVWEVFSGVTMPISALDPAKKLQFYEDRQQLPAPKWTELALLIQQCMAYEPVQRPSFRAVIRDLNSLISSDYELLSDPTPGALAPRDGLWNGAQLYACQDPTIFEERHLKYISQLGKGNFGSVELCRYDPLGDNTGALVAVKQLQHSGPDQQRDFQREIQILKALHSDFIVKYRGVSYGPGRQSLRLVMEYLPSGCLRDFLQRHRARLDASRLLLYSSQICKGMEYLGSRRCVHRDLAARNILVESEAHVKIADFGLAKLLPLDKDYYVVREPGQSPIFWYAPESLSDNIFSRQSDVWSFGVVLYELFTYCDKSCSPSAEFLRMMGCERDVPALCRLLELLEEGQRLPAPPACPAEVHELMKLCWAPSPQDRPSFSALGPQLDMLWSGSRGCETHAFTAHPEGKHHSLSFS
active: [9] -0.612
inactive: [10] -0.002 | [1] 0.01 | [2] 0.051 | [3] 0.418 | [5] -0.526 | [7] -0.081 | [8] 0.14

IPP (UniProt Q9Y573)
Chain of UniProt Q9Y573 (Q9Y573 whole entry, looked up): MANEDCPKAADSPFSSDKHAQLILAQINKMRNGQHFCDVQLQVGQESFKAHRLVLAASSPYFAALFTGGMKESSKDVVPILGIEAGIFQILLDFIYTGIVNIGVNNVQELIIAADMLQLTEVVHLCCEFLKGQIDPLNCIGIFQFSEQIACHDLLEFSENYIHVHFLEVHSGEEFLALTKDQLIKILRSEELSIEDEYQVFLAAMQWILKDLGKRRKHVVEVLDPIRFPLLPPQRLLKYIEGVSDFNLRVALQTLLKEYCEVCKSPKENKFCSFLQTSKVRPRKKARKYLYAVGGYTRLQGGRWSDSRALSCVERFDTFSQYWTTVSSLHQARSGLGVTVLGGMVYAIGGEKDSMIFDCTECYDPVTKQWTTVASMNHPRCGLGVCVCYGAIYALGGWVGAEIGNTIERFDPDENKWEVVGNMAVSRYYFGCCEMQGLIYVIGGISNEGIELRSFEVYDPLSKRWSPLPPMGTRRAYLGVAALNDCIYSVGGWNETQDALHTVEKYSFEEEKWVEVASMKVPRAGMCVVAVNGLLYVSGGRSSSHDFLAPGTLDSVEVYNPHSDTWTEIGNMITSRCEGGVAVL
inactive: [10] 0.04 | [3] 0.067 | [4] -0.016 | [5] -0.172 | [6] 0.078 | [9] 0.074

IRS2 (UniProt Q9Y4H2)
inactive: [10] -0.128 | [1] 0.023 | [2] -0.186 | [4] 0 | [5] 0.296 | [7] 0.019 | [8] 0.031 | [9] 0.307
active: [3] -0.578

H3-3A (UniProt P84243)
inactive: [10] 0.028 | [1] -0.018 | [2] 0.046 | [3] 0 | [5] 0.016 | [6] -0.083 | [7] -0.062 | [8] -0.049 | [9] 0.03

ILKAP (UniProt Q9H0C8)
inactive: [10] 0.04 | [1] 0.049 | [2] 0.026 | [3] 0.022 | [4] 0.007 | [5] -0.052 | [6] 0.031 | [7] 0.029 | [8] 0.001 | [9] -0.021

GPN2 (UniProt Q9H9Y4)
inactive: [10] 0.041 | [2] 0.007 | [3] -0.035 | [4] 0.126 | [5] 0.068 | [6] 0.015 | [7] -0.005 | [9] 0.106

HOMER3 (UniProt Q9NSC5)
inactive: [10] 0.091 | [2] 0.021 | [3] 0.048 | [5] 0.061 | [7] 0.016 | [8] 0.234 | [9] -0.072
active: [1] 0.42

KDM5B isoform 2 (UniProt Q9UGL1)
inactive: [10] -0.006 | [1] -0.041 | [2] -0.02 | [3] -0.003 | [4] 0 | [5] 0.257 | [6] 0.13 | [7] -0.033 | [8] -0.013 | [9] 0.29

HNRNPM (UniProt M0QZM1)
inactive: [1] 0.076 | [2] -0.07 | [4] -0.06 | [6] 0.075 | [7] -0.017 | [8] -0.243

ITGB1BP2 (UniProt Q9UKP3)
Chain of UniProt Q9UKP3 (Q9UKP3 whole entry, looked up): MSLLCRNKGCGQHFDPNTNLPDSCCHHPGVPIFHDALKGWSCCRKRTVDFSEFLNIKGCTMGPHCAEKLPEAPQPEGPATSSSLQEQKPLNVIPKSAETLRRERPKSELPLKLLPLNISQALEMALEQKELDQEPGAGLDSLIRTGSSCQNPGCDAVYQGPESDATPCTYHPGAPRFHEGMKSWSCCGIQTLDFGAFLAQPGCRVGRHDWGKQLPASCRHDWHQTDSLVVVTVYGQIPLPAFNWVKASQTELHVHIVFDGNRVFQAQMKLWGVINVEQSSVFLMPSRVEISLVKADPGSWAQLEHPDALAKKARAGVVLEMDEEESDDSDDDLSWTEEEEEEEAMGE
inactive: [3] -0.18 | [4] -0.005 | [6] -0.259 | [9] 0.548
active: [5] 0.86

GPLD1 (UniProt P80108)
inactive: [2] -0.108 | [4] -0.049 | [7] 0.081

HNRNPAB isoform 3 (UniProt Q99729)
inactive: [10] 0.007 | [1] 0.01 | [2] 0.04 | [3] -0.068 | [4] -0.009 | [5] 0.019 | [6] -0.02 | [7] -0.058 | [8] -0.002 | [9] 0.033

ICAM2 (UniProt P13598)
active: [3] 0.293
inactive: [10] -0.008 | [1] -0.08 | [2] -0.002 | [4] -0.035 | [5] -0.04 | [6] -0.01 | [7] -0.014 | [8] 0.013 | [9] -0.075

ISL2 (UniProt Q96A47)
active: [3] 0.609
inactive: [1] 0 | [2] 0.001 | [4] 0.006 | [5] -0.104 | [7] -0.074 | [8] -0.055 | [9] -0.096

HMGN5 (UniProt Q5JSK9)
inactive: [10] -0.04 | [1] 0.017 | [6] 0.074 | [8] -0.04

GLUL (UniProt P15104)
inactive: [10] 0.04 | [1] 0.015 | [2] 0.066 | [4] 0.019 | [5] -0.093 | [6] -0.026 | [7] 0.014 | [8] 0.013 | [9] -0.147
active: [3] 0.213

HECW2 (UniProt Q9P2P5)
Chain of UniProt Q9P2P5 (Q9P2P5 whole entry, looked up): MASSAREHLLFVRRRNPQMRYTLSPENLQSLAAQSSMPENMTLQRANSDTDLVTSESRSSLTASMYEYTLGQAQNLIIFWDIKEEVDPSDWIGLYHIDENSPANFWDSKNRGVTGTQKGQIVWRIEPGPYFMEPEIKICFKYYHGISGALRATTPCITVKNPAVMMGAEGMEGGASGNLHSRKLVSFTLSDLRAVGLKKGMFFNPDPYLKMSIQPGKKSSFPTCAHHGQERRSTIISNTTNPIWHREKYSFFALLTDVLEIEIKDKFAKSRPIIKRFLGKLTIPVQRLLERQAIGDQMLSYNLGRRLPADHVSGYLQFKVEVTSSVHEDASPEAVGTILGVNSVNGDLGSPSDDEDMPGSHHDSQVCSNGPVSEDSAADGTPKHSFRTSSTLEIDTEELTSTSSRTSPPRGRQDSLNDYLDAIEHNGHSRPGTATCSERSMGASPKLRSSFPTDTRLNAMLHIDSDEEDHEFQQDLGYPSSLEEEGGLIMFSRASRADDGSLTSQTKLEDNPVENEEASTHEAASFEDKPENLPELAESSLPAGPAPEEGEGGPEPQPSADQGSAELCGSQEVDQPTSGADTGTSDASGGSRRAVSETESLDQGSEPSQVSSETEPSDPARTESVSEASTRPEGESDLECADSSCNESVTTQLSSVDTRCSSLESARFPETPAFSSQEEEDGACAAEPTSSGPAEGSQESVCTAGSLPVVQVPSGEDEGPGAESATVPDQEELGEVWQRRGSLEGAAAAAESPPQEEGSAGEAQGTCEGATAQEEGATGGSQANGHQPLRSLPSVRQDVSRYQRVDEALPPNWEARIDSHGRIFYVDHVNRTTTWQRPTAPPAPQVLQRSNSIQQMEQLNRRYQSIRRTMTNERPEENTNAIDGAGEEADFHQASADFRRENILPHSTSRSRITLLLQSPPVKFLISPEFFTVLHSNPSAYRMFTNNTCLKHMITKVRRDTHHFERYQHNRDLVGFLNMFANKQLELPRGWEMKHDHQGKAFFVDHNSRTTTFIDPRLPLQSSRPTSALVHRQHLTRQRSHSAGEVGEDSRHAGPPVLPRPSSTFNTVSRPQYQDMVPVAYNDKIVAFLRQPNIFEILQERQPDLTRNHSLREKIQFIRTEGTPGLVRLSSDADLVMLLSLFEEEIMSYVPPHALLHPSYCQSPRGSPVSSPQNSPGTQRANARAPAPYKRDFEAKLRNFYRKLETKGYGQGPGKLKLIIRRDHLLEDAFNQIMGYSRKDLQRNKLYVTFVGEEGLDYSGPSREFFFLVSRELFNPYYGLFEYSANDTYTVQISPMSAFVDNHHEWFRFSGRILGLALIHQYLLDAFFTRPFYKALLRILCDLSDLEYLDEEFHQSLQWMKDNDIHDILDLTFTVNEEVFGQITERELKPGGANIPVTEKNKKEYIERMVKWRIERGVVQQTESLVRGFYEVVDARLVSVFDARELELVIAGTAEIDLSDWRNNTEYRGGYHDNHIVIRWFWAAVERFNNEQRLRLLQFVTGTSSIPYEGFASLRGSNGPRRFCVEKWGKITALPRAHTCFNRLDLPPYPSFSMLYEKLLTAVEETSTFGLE
inactive: [2] -0.075 | [4] -0.088 | [6] 0.165 | [7] 0.24

HMGA1 isoform 2 (UniProt P17096)
inactive: [10] -0.005 | [2] 0.125 | [4] -0.011 | [5] -0.26 | [7] -0.274 | [9] -0.491
active: [3] 0.731

HYDIN (UniProt Q4G0P3)
inactive: [10] 0.037 | [4] 0.179 | [6] 0.041

GSTM2 (UniProt P28161)
Chain of UniProt P28161 (P28161 whole entry, looked up): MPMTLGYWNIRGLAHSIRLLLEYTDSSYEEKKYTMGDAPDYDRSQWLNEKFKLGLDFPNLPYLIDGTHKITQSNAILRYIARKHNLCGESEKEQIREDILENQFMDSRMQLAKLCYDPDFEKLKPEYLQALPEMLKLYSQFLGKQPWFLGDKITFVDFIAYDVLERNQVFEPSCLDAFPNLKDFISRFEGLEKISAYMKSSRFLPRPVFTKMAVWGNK
inactive: [10] -0.024 | [1] -0.011 | [3] 0.121 | [4] -0.067 | [5] -0.042 | [6] 0.02 | [8] -0.011 | [9] -0.079

ITPR2 (UniProt Q14571)
inactive: [10] -0.571 | [4] -0.004
